Sampled rows, rich in hits. Any-hit rate of the full collection: about 1.9%.
ClpP mod: qHTS Assay for Activators of ClpP; Potency, µM (series often up to 57.5 µM), for the others: top-dose activity change, negative = active; ATP-dependent Clp protease proteolytic subunit (Bacillus subtilis (strain 168)), P80244; 340,000 compounds, 1.9% hits; purified B. subtilis ClpP, FRET peptide cleavage, 20 min; active = well fitted falling curve with a large enough effect; inconclusive = small, poorly fitted or top-dose-only effect; inactive = no such curve, though single readings can be large or run the other way; also: potency is read from the fitted curve at half-maximal effect; the source files actives as falling curves though it sought activators and does not explain the sign; nearly all actives have a fitted effect of over 65% in size
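ClpP 10 microg/mL final, pH 8 Tris/KCl buffer with BSA, glycerol, Tween-20; compound pinned in; FRET-FV substrate; RT 20 min; Ex320/Em430; ΔFRET vs ADEP 5.8 microM, DMSO, no enzyme.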
Pin1 inh: blocks the human prolyl isomerase Pin1; Q13526; 390,000 compounds, 0.009% hits; Potency, µM (top dose mostly 115 µM), without a hit: at the top dose activity, negative = inhibition, usual class: inhibitors; AID 504891; Pin1 FP peptide displacement, HiFluor488, 10 min; active = well fitted inhibition curve with a large enough effect in the polarisation, with a control signal flat, not every such curve was filed as active; inconclusive = small, poorly fitted or top-dose-only effect, or effect the other way, or a change in a side signal; inactive = no such curve, though single readings can be large or run the other way; the % refers to the polarisation; also: potency is read from the fitted curve at half-maximal effect; % is scaled to controls: 0 for no effect and ±100 for the full control effect
USP2a block: blocks human ubiquitin-specific protease USP2a; O75604; USP2 core, Ub-CHOP2 coupled fluorogenic reporter, 485/531; Potency, µM (series often up to 38.3 µM), inactives show at the top dose activity change, negative = inhibition, actives largely listed as inhibitors; 330,000 compounds, 0.01% hits; AID 463254;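 also: potency is read from the fitted curve at half-maximal effect; plate controls were DMSO wells for no effect and full inhibition by NEM control for full effect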
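Deubiquitinase activity read as fluorescence (485/531 nm) after Ub-CHOP2 cleavage activates the enterokinase reporter on its substrate; USP2 core 10nM, Ub-CHOP2 and substrate 25nM each, 30min compound preincubation then 60min RT; data normalized to NEM, curves fitted.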
PKM2 act: increases activity of human pyruvate kinase M2 | P14618 | purified PKM2, Kinase-Glo ATP luminescence, activation; response scale: 0% is enzyme alone, no compound | Potency, µM (titrated, usually from 57.5 µM), for inactives: at the highest dose activation, most hits filed as activators | 260,000 compounds, 0.34% hits; also: potency is read from the fitted curve at half-maximal effect; % is scaled to controls: 0 for no effect and ±100 for the full control effect; nearly all actives have a fitted effect of over 55% in size
Target sequence (P14618 whole entry, looked up): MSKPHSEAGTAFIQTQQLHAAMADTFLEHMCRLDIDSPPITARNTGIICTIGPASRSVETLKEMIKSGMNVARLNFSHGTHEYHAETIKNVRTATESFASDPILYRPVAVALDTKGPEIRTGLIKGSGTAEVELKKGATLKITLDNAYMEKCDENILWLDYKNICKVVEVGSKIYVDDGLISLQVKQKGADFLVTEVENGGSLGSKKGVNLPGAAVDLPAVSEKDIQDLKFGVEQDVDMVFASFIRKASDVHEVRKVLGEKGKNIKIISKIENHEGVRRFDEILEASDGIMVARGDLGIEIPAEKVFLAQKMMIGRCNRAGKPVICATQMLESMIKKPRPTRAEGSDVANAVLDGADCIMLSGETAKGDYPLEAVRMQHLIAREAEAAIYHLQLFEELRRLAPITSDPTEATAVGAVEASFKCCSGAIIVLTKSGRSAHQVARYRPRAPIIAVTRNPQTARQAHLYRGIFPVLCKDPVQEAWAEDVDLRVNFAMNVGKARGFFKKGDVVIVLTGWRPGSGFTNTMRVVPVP
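Purified hPK-M2 (>95% pure) converted ADP (0.1 mM final) to ATP with 0.5 mM PEP in 50 mM imidazole pH7.2, KCl, MgCl2, Tween 20, BSA; 1 h at room temperature. ATP detected by Kinase-Glo luminescence.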
Integrin act MD: activators of alpha7 integrin expression for muscular dystrophy; alpha7betagal myoblasts, beta-gal FDG fluorescence, 48 h; Potency, µM (top dose mostly 38.3 µM), inactives show at the top dose activation, actives largely listed as activators; 350,000 compounds, 0.064% hits;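 also: potency is read from the fitted curve at half-maximal effect; 100% = response of the positive control SU9516; nearly all actives have a fitted effect of over 60% in size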
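alpha7betagal+/- myoblasts (passage 13, 250/well) treated 48 h at 37C with compounds at 1:260 dilution of DMSO stock. Lysed, then beta-galactosidase activity read as FDG fluorescence (ex 480/em 540) after 30 min, with pre-read for autofluorescence.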
IL-2 act: IL-2 activation | IL-2 activation reporter assay, cell-based qHTS; stimulated with anti-CD3/CD4/CD28 beads; in transgenic mouse T cells | activation, % (series mostly up to about 46 µM) | 360,000 compounds, 0.065% hits; in the data active = activation above about 50%; inconclusive = mostly about 30% to 49%; also: 0% is about no effect
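Unstimulated transgenic mouse T cells; 60-min compound exposure; bead-based TCR/CD4/CD28 stimulation; 18 h culture, 37 degrees C; dual fluorescence (EGFP, DsRed) plate cytometry.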
* marks the source's active call; other numbers are inactive results; ? = inconclusive; nt = not tested or not shown; ! = a repeat was not active. Unless noted, calls follow the shape of the dose curve; as a rule, active = well fitted curve in the direction sought with a large enough effect; inconclusive = small, poorly fitted or top-dose-only effect, or another doubt; inactive = no such curve, though single readings can be large; an effect the other way counts as inactive or inconclusive.

SMILES	ClpP mod	Pin1 inh	USP2a block	PKM2 act	Integrin act MD	IL-2 act
C=CCn1c(O)c(C(C)=NCc2ccc3c(c2)OCO3)c(=O)[nH]c1=O	nt	-6%	1%	1%	0%	2
COc1ccc(/C=C2\Oc3cc(OC(=O)N4CCOCC4)ccc3C2=O)c(OC)c1	nt	?	?	2%	22%	-3
Cc1cc(SCc2sc(-c3ccc(C(F)(F)F)c(F)c3)nc2C)ccc1OCC(=O)O	nt	nt	nt	0%	nt	nt
Nc1c(C(=O)NCCc2ccccc2)c2nc3ccccc3nc2n1CCN1CCOCC1	?	0%	-12%	1%	-18%	-1
O=C1NC(=O)C(=Cc2ccc(-c3cc(Cl)ccc3[N+](=O)[O-])o2)C(=O)N1	nt	38%	-1%	13%	4%	-8
Cc1cc(NC(=O)c2cccn(Cc3cccc(Cl)c3)c2=O)no1	35µM*	-1%	nt	nt	nt	nt
Cc1cccc(NC(=O)c2cc3c(=O)n4ccccc4nc3n2C)c1C	?	2%	nt	nt	nt	nt
COCCCNC(=O)c1c(NC(=O)c2ccccc2Cl)n(Cc2ccccc2)c2nc3ccccc3nc12	?	?	0%	1%	9%	-2
O=C1/C(=C/c2ccc(F)cc2)Oc2cc(OC(=O)N3CCOCC3)ccc21	18µM*	4%	-1%	3%	20%	0
CN1CCc2cc(O)cc3c2[C@H]1Cc1ccc(O)c(O)c1-3	28µM*!	16%	nt	nt	nt	0
COc1cccc(NC(=O)C2CCN(S(=O)(=O)c3cc(-c4noc(C)n4)ccc3C)CC2)c1	-3%	?	nt	nt	nt	nt
Nc1c(C(=O)OCc2ccccc2)c2nc3ccccc3nc2n1Cc1cccs1	28µM*	29%	0%	10%	-55%	1
Nc1cccc2c1Cc1cc([N+](=O)[O-])ccc1-2	28µM*	7%	nt	nt	-12%	0
CCCN1CCc2cc(O)cc3c2[C@H]1Cc1ccc(O)c(O)c1-3	?	?	nt	nt	nt	0
CCOC(=O)c1c(N)n(CCN2CCCCC2)c2nc3ccccc3nc12	32µM*	?	1%	2%	-42%	-1
CCC(C)OC(=O)c1c(N)n(Cc2cccs2)c2nc3ccccc3nc12 (centres undefined)	14µM*	5%	-1%	0%	-10%	-4
COc1ccc(-c2cc(C(=O)N3CCN(c4ccccc4OC)CC3)c3cc(C(C)C)ccc3n2)cc1	?	32%	nt	nt	nt	nt
CNC(=O)Oc1cccc(-c2cn3cc(OC(=O)NC)ccc3n2)c1	14µM*	?	5%	-22%	10%	2
CCOC(=O)c1c(C)n(Cc2ccc(F)cc2)c2ccc(O)cc12	-4%	0%	-1%	11µM*	-6%	0
CCCCn1c(NC(=O)c2ccc(Br)o2)c(C(=O)OCC)c2nc3ccccc3nc21	nt	30%	5%	-1%	-13%	4
CC(=NCc1ccc2c(c1)OCO2)c1c(O)n(Cc2ccccc2)c(=O)[nH]c1=O	-1%	?	1%	25µM*	-18%	0
COC(=O)c1cc2c(s1)=NC=NP=2(N1CCOCC1)N1CCOCC1	28µM*!	-1%	2%	-1%	-2%	-1
COC(=O)[C@@H]1C[C@@]2(O)[C@@H](O)[C@@H](O)[C@@H](O)C[C@H]2N1Cc1cccnc1	nt	nt	nt	1%	nt	nt
O=C1NC(=O)C(=Cc2ccc(-c3ccccc3[N+](=O)[O-])o2)C(=O)N1	nt	5%	4%	18µM*	0%	-5
CCc1ccc(-n2nc(C)c3c(C(=O)NCCc4ccc(OC)c(OC)c4)cc(C)nc32)cc1	-17%	49%	nt	nt	nt	nt
COCCNC(=O)c1c(NC(=O)c2ccco2)n(Cc2ccccc2)c2nc3ccccc3nc12	25µM*	?	0%	4%	-36%	0
COc1ccc(S(=O)(=O)NCC2CCC(C(=O)N3CCC4(CC3)OCCO4)CC2)cc1 (centres undefined)	10µM*	-1%	1%	1%	-4%	1

Compound activity from PubChem BioAssay.
